40 compounds from PubChem BioAssay (EPA / NIEHS) can be followed below.

What is called AC50 is the concentration at which the activity in the assay is half-maximal.

The source made the active and inactive calls. Rule for the calls: active = hit-call score of the fitted dose curve at least 0.9, where 1 is the maximum; inactive = score below 0.9.

Read-out in this test: JUN Transcription Factor, JUN (gene 3725)
Kind of test: LTEA_HepaRG_JUN: Life Technologies and Expression Analysis (LTEA) Assay for JUN Transcription Factor using HepaRG (AID 2283513). The following applies: mRNA level, 48 h; actives raise or lower the signal. On the procedure:
LTEA_HepaRG is a cell based, multiplexed-readout assay that uses HepaRG, a human liver cell line, with measurements taken at 48 hours after chemical dosing on a 96-well plate.LTEA_HepaRG_JUN is one of 102 assay component(s) measured in the LTEA HepaRG cell culture assay. It is a marker of Cell proliferation, survival, death.Data from the assay component LTEA_HepaRG_JUN was analyzed into 1 endpoint. This assay endpoint, LTEA_HepaRG_JUN, was analyzed with bidirectional fitting relative to DMSO as the negative control and baseline of activity. Using a type of inducible reporter, measures of mRNA induction for gain or loss-of-signal activity can be used to understand regulation of transcription factor activity. To generalize the intended target to other relatable targets, this assay endpoint is annotated to the dna binding intended target family, where the subfamily is basic leucine zipper.
A total of 1060 chemcials from the ToxCast library were tested in eight-point concentration-response experiments. Cell culture and cytotoxicity assays were conducted at Thermo Fisher Scientific's Custom Services facility (Madison, WI). A single lot of human HepaRG cells (Thermo Fisher Scientific, Frederick, MD) was used for the cell culture experiments. 96-well format collagen type I coated plates of human HepaRG cells were prepared using established methods. Briefly, cryopreserved HepaRG cells were thawed, plated at a density of approximately 100,000 cells/well in HepaRG Thaw, Plate, and General Purpose media (HPRG770, Thermo Fisher Scientific), and incubated for 48 hours. 0.5% DMSO was selected as vehicle control to balance the requisite need of DMSO in HepaRG cultures to maintain differentiation (for example, baseline metabolism, proportions of hepatocytes vs. cholangiocytes), while enabling further hepatic receptor pathway activation (for example, PXR and CAR) in response to chemical exposure. 48 hours after plating, the culture medium was replaced with HepaRG Serum-Free Incudtion Media. Cells were exposed to each test chemical in duplicate and maintained in CO2 incubators for another 48 hours. Chemical plates were thawed to room temperature and 200x concentrations of treatment groups were prepared. 8-point conentration-reponse curves were made with the highest exposure at 100 uM, followed by half-log dilutions, all in 0.5% DMSO. Each test plate contained variouse controls, induction positive controls (1mM phenobarbital), cytotoxicity positive controls ([…] aflatoxin B1), vehicle controls (0.5% DMSO), and total lysis controls (0.5% DMSO). Cell morphology images were taken using an Essen IncuCyte FLR automated microscope, with six 96-well plates imaged in about 24 minutes. Images were captured and exported and JPEG files. Spent culture media was transfered to black-well plates for the LDH assay, and remaining media was sorted at -80 C for later use. Cells were treated with RLT buffer and frozen until shipped for gene expression analysis. Total RNA was isolated from the cell suspension in 75 uL of Buffer RLT (Qiagen, Germantown, MD 20874) by Quintiles/Expression Analysis (Durham, NC) using a custom isolation procedure. Total RNA from each plate well was transferred to a preamplification plate. Fluidigm's 96.96 Dynamic ArrayTM (Fluidigm, Amsterdam, the Netherlands) technology was used for gene expression analyses by quantitative reverse transcription polymerase chain reaction (qRT-PCR, performed by Quintiles/Expression Analysis, Durham, NC)89. Standard TaqManTM Assays (Applied Biosystems/ThermoFisher Scientific, Foster City, CA) were used to assess the expression of 93 genes selected based on their selectivity and sensitivity to important hepatic receptors known to be modulated by environmental chemicals; importance in human hepatocyte functionality; and hepatotoxicity. […]
Turning to `CC[C@@H]1C[C@H](N(Cc2cc(C(F)(F)F)cc(C(F)(F)F)c2)C(C)=O)c2cc(C(F)(F)F)ccc2N1C(=O)OC(C)C`, the compound was classed as inactive.
On the same count and under the same terms, next, `CCOC(=O)O[C@H](C)OC(=O)c1ccc2c(c1)cc(C(=O)NC1CCN(C(C)C)CC1)n2Cc1cc(-c2ccc(Cl)s2)on1`: “inactive”.
`Oc1ccc2ccccc2c1`: the compound was classed as inactive.
For the compound `CN1C(=O)CC[C@H]1c1cccnc1`, the compound was classed as inactive.
In the case of `CC(C)(C)c1cc(/C=C2\SC(N)=NC2=O)cc(C(C)(C)C)c1O`, the AC50 was 66.6 µM (active).
Regarding `Clc1cc(Cl)c2c(c1)N=C1CCCCCN1C2`, the compound was classed as inactive.
With `NC(=O)c1nc(-c2cccc(-c3cc(F)ccc3OCC(F)(F)C(F)(F)F)c2)n[nH]1`, the AC50 was 79 µM (active).
Consider `CCO[Si](CCCNC(N)=O)(OCC)OCC`, for which the call was inactive.
On the same count and under the same terms, with `c1ccc2ccccc2c1` the entry was “inactive”; with `C[C@]12CC[C@@H]3c4ccc(O)cc4CC[C@H]3[C@@H]1CCC2=O`, “inactive”.
On the same count and under the same terms, with `CC(O)CC(C)(C)O` (stereo not given) the entry was “inactive”.
As for `CCN(Cc1cccnc1)C(=O)c1cccc(Cl)c1[C@]1(C)C(=O)N(Cc2ccc(OC)cc2OC)c2ccc(Cl)cc21`, the compound was called inactive.
The same measure, in the same setting: next, `OCCO`: “inactive”.
As to `CCCOC(=O)c1cc(O)c(O)c(O)c1`, the call was inactive.
As to `COc1cc(C(=O)NC2CCN(C)CC2)ccc1Nc1ncc2c(n1)N(C1CCCC1)CC(F)(F)C(=O)N2C`, the AC50 is 25.9 µM (active).
`NCc1cccc(C2CCN(C(=O)c3ccc(C#Cc4ccccc4F)o3)CC2)c1`: the compound was called inactive.
Take `CC1=CC(=O)/C(=C(/C)O)C(=O)O1`: the result was inactive.
In the case of `O=C(OCCCCCCOC(=O)c1ccccc1)c1ccccc1`, the compound was called inactive.
On to `CCN(CC)C(=O)c1cc(S(=O)(=O)Cc2ccccc2)c(N2CCC(c3ccccc3)CC2)cc1N(CC)CCN(C)C`, for which the AC50 is 30.4 µM (active).
For the compound `CCCCCCCCCCCO`, the compound was classed as inactive.
Regarding `CCN(Cc1cccc(S(=O)(=O)O)c1)c1ccc(C(=C2C=CC(=[N+](CC)Cc3cccc(S(=O)(=O)O)c3)C=C2)c2ccccc2S(=O)(=O)[O-])cc1`, the compound was classed as inactive.
For `CCCCCCCCN(C)CCCCCCCC`, the compound was called inactive.
With `Cc1occc1C(=O)Nc1ccc(C(=O)N2CCC(F)(F)/C(=C\C(=O)N3CCC(N4CCCCC4)CC3)c3ccccc32)cc1`, the outcome was inactive.
On to `CCCCCCCCCC(=O)O`, for which the result was inactive.
`O=c1ccc2ccccc2o1`: the result was inactive.
Same read-out and setting: with `CCCCOC(=O)c1ccc(O)cc1` the entry was “inactive”; with `C[C@]12CC[C@@H]3c4ccc(O)cc4CC[C@H]3[C@@H]1CC[C@H]2O`, “inactive”.
As for `CCCCCCCCOc1ccc(C(=O)c2ccccc2)c(O)c1`, the compound was called inactive.
With `CC[C@H](NC(=O)c1cc(F)ccc1NS(=O)(=O)c1cccc2cccnc12)c1ccccc1`, the compound was classed as inactive.
With `CC/C(=C(/CC)c1ccc(O)cc1)c1ccc(O)cc1`, the AC50 is 79.2 µM (active).
The same measure, in the same setting: with `O=C(Nc1ccc(Cl)cc1)Nc1ccc(Cl)c(Cl)c1` the figure was 22.8 µM (active).
In the case of `Cc1ncc(CO)c(CO)c1O`, the call was inactive.
As for `COc1cccc([C@H](O)C2CCN(CCc3ccc(F)cc3)CC2)c1OC`, the call was inactive.
On to `OC12N=C(c3ccccc3)SC1Cc1cc(Cl)ccc12` (stereo not given), for which the outcome was inactive.
Turning to `O=C=NCCCCCCN=C=O`, the compound was classed as inactive.
With `CC(=O)N1CCN(c2ccc(OC[C@H]3CO[C@](Cn4ccnc4)(c4ccc(Cl)cc4Cl)O3)cc2)CC1`, the AC50 is 50 µM (active).
For `O=c1c(-c2ccc(O)cc2)coc2cc(O)cc(O)c12`, the outcome was inactive.
With `c1ccc2n[nH]nc2c1`, the result was inactive.
The same measure, in the same setting: with `COCC(C)OCC(C)OCC(C)O` (stereo not given) the entry was “inactive”.
With `CN(C)C(=O)C1(N2CCCCC2)CCN(CC[C@@]2(c3ccc(Cl)c(Cl)c3)CN(C(=O)c3ccccc3)CCO2)CC1`, the AC50 is 31 µM (active).
